In PubChem BioAssay AID1159580 (chemical genetic matrix, 2015):
Where “and” joins values, the source holds several entries; their conditions need not be identical. Equal entries are not always repeated. The whole screen tested about 5,500 compounds, of which about 2,000 (36%) were called active. Roughly 18% stayed inconclusive and do not appear here. No stated cut-off is given here; in the data, active means normalized growth mostly below about 0.91 (no sharp cut-off); inconclusive means no clear call, values can overlap the other calls; inactive means mostly above about 0.92. Some of the results follow.

Test: chemical genetic growth profiling, strain panel (AID 1159580);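 further: tested at 20 µM; growth read once vehicle control cultures reached saturation at 30 °C; 1 = growth at the plate median or of vehicle wells; lower values mean less growth of the strain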
Conditions: S. cerevisiae deletion strains, growth OD

Measured: normalized growth

C=CC1=C(C(=O)O)N2C(=O)[C@@H](NC(=O)/C(=N/O)c3csc(N)n3)[C@H]2SC1
inactive: locus YAL013W, strain DEP1, hits give low values 1 | locus YAL021C, strain ccr4, hits give low values 1.01 | locus YAL026C, strain drs2, hits give low values 1.02 | locus YAL030W, strain snc1, hits give low values 1.01 | locus YBL061C, strain skt5, hits give low values 1.03 | locus YBR009C, strain hhf1, hits give low values 1 | locus YBR021W, strain FUR4, hits give low values 1.02 | locus YBR023C, strain chs3, hits give low values 1.02 | locus YBR171W, strain sec66, hits give low values 1.03 | locus YBR229C, strain ROT2, hits give low values 0.992 | locus YBR231C, strain swc5, hits give low values 1.01 | locus YBR279W, strain paf1, hits give low values 1.01 | locus YCL011C, strain gbp2, hits give low values 1.04 | locus YCL016C, strain dcc1, hits give low values 1.03 | locus YCL029C, strain bik1, hits give low values 0.987 | locus YCL061C, strain MRC1, hits give low values 1.04 | locus YCL069W, strain vba3, hits give low values 1.02 | locus YCR088W, strain abp1, hits give low values 1.02 | locus YDL005C, strain med2, hits give low values 1.02 | locus YDL035C, strain GPR1, hits give low values 1.03 | locus YDL040C, strain nat1, hits give low values 1.01 | locus YDL074C, strain BRE1, hits give low values 1.04 | locus YDL101C, strain DUN1, hits give low values 0.991 | locus YDL134C, strain PPH21, hits give low values 0.99 | locus YDL185W, strain tfp1, hits give low values 0.99 | locus YDL192W, strain arf1, hits give low values 0.986 | locus YDR001C, strain nth1, hits give low values 1.02 | locus YDR069C, strain doa4, hits give low values 1.04 | locus YDR101C, strain arx1, hits give low values 0.99 | locus YDR137W, strain rgp1, hits give low values 1.03 | locus YDR150W, strain NUM1, hits give low values 1.01 | locus YDR159W, strain sac3, hits give low values 1.02 | locus YDR162C, strain NBP2, hits give low values 1.03 | locus YDR195W, strain ref2 1 | locus YDR297W, strain sur2, hits give low values 1.03 | locus YDR318W, strain mcm21, hits give low values 1.01 | locus YDR334W, strain swr1, hits give low values 1.02 | locus YDR335W, strain msn5, hits give low values 1.02 | locus YDR388W, hits give low values 0.995 | locus YDR392W, strain spt3, hits give low values 1.01 | locus YDR502C, strain sam2, hits give low values 0.993 | locus YEL003W, strain gim4, hits give low values 1.01 | locus YEL037C, strain rad23, hits give low values 1.02 | locus YEL061C, strain CIN8 (second series), hits give low values 1.01 | locus YEL061C, strain CIN8, hits give low values 1.01 | locus YER015W, strain faa2, hits give low values 1.02 | locus YER016W, strain bim1, hits give low values 1.02 | locus YER110C, hits give low values 0.978 | locus YER111C, strain swi4, hits give low values 1.01 | locus YER155C, strain BEM2 (second series), hits give low values 1.06 | locus YER155C, strain BEM2, hits give low values 0.994 | locus YER167W, strain BCK2, hits give low values 1 | locus YFR010W, strain ubp6, hits give low values 1.03 | locus YGL078C, strain dbp3, hits give low values 0.989 | locus YGL086W, strain mad1, hits give low values 0.999 | locus YGL167C, strain pmr1, hits give low values 1.01 | locus YGL173C, strain kem1, hits give low values 1.04 | locus YGL227W, strain vid30, hits give low values 1.01 | locus YGL240W, strain doc1, hits give low values 1.01 | locus YGL248W, strain PDE1, hits give low values 0.989 | locus YGL253W, strain hxk2, hits give low values 1.01 | locus YGR078C, strain PAC10, hits give low values 1.07 | locus YGR135W, strain pre9, hits give low values 0.991 | locus YGR229C, strain SMI1, hits give low values 1.06 | locus YGR252W, strain gcn5, hits give low values 1 | locus YHR013C, strain ard1, hits give low values 1.08 | locus YHR027C, strain rpn1, hits give low values 1.02 | locus YHR030C, strain SLT2, hits give low values 1 and 0.986 | locus YHR079C, strain IRE1 (second series), hits give low values 0.989 | locus YHR079C, strain IRE1, hits give low values 0.975 | locus YHR094C, strain hxt1, hits give low values 0.991 | locus YHR129C, strain ARP1, hits give low values 0.995 | locus YHR142W, strain chs7, hits give low values 1.01 | locus YHR200W, strain rpn10, hits give low values 0.988 | locus YIL066C, strain RNR3, hits give low values 1.01 | locus YIL073C, strain SPO22, hits give low values 1.04 | locus YIL125W, strain kgd1, hits give low values 0.991 | locus YIR030C, strain dcg1, hits give low values 0.989 | locus YJL092W, strain hpr5, hits give low values 1.02 | locus YJL095W, strain BCK1 (second series), hits give low values 1.01 | locus YJL095W, strain BCK1, hits give low values 1.01 and 0.982 | locus YJL115W, strain asf1, hits give low values 1.05 | locus YJL129C, strain trk1, hits give low values 1.02 | locus YJL134W, strain LCB3, hits give low values 0.995 | locus YJL154C, strain vps35, hits give low values 1.02 | locus YJL164C, strain tpk1, hits give low values 1.04 | locus YJL166W, strain qcr8, hits give low values 1.04 | locus YJL168C, strain set2, hits give low values 0.986 | locus YJL187C, strain SWE1 (second series), hits give low values 0.997 | locus YJL187C, strain SWE1, hits give low values 1.03 | locus YJR043C, strain POL32, hits give low values 1.01
